Unmarked numbers belong to inactive results. Results filed as inconclusive are left out. Entries that show only a call come without a potency. Calls of active or inactive are those of the source. Unless noted, calls follow the shape of the dose curve; as a rule, active = well fitted curve in the direction sought with a large enough effect in the repeat runs; inconclusive = weak or mixed curves; inactive = no such curve, though single readings can be large; an effect the other way counts as inactive or inconclusive.
Tests used:
[1] = biological target: Thyrotropin receptor (Homo sapiens) (UniProt P16473); assay: qHTS assay to identify small molecule antagonists of the thyroid stimulating hormone receptor (TSHR) signaling pathway (AID 1259385; calls by dose curve; also: nearly all actives have a fitted effect of over 20% in size)
Thyrotropin receptor (Homo sapiens), sequence (P16473 whole entry, looked up): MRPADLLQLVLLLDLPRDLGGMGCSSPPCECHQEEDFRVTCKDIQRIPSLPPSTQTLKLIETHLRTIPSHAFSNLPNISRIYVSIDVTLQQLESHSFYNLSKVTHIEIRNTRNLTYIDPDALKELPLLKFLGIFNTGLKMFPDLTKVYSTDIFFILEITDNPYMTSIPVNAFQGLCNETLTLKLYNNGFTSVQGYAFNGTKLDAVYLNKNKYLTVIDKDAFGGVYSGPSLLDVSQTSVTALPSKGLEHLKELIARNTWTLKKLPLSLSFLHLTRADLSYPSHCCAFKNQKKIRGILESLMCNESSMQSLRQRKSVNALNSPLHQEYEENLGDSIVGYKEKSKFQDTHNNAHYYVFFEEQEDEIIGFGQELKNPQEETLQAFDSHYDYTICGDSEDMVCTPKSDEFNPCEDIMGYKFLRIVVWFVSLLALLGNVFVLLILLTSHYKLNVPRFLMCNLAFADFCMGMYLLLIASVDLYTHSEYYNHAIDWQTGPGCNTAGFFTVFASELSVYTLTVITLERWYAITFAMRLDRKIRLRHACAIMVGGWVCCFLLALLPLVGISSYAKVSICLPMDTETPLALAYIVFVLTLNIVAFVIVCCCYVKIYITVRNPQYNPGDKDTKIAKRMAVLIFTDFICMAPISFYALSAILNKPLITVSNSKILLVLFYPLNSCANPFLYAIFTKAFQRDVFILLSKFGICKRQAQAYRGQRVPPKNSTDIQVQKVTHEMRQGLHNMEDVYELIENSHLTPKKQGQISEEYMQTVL
In short: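 Antagonist mode: compound-treated TSHR-expressing HEK293 cells were stimulated with 1.5 ng/mL TSH (final) in presence of Ro20-1724 for 30 min at RT. HTRF cAMP detection after 1 h; each compound tested at 15 concentrations, triplicate.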

[2] = qHTS assay to identify small molecule agonists of the estrogen receptor alpha (ER-alpha) signaling pathway in the presence of an antagonist - cell viability counter screen (AID 1259386);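 also: series mostly up to about 92 µM; cells exposed to compounds for 22 h at 37 °C before the viability read; nearly all actives have a fitted effect of over 30% in size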
In short: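 ICI-182,780 at 10.0nM final accompanies the compound titration (15 concentrations, 22hr, 37C) on VM7Luc4E2 cells. The CellTiter-Fluor fluorescence readout runs in the same wells as the luciferase assay.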

[3] = biological target: Progesterone receptor (Homo sapiens) (UniProt P06401); assay: qHTS assay to identify small molecule agonists of the progesterone receptor (PR) signaling pathway (AID 1346784; calls by dose curve; also: nearly all actives have a fitted effect of over 30% in size)
Progesterone receptor (Homo sapiens), sequence (P06401 whole entry, looked up): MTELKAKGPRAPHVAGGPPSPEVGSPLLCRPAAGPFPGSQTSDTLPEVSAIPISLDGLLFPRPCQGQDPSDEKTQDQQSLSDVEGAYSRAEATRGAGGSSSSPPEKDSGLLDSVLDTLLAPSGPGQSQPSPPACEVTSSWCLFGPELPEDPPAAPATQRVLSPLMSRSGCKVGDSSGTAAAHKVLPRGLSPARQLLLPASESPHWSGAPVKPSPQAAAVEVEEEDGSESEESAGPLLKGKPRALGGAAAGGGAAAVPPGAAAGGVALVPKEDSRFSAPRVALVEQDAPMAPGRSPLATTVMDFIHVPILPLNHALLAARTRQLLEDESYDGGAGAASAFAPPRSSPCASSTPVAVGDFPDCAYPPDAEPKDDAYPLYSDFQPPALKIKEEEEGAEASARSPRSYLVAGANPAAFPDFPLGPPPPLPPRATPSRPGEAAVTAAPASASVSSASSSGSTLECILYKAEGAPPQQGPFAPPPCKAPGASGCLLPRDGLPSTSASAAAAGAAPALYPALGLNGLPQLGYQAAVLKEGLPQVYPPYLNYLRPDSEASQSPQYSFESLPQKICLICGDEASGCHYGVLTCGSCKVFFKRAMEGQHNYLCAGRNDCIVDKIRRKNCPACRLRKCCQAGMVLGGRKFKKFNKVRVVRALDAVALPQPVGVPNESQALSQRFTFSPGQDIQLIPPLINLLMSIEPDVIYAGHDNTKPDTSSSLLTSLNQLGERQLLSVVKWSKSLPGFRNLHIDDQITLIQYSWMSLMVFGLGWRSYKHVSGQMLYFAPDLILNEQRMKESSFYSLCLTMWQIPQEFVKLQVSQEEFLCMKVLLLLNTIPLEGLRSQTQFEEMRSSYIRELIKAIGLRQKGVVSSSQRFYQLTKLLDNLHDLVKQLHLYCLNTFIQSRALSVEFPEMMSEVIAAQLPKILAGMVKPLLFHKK
In short: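 Using charcoal-stripped serum (2%) to limit endogenous steroids, PR-UAS-bla HEK 293T cells received compounds for 16 hr at 37C after 6 hr plating; beta-lactamase FRET fluorescence was recorded following 2 hr substrate loading at room temperature.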

[4] = biological target: Progesterone receptor (Homo sapiens) (UniProt P06401); assay: qHTS assay to identify small molecule antagonists of the progesterone receptor (PR) signaling pathway (AID 1346795; active = well fitted inhibition curve with a large enough effect in the signal ratio in the repeat runs, not every such curve was filed as active; the % refers to the signal ratio)
In short: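 Inhibition of R5020-induced (1 nM final) beta-lactamase reporter signal in PR-UAS-bla HEK293T cells was scored by FRET fluorescence after overnight (16 hr) compound treatment.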

[5] = qHTS assay to identify small molecule antagonists of the progesterone receptor (PR) signaling pathway - cell viability counter screen (AID 1346798); also: series mostly up to about 92 µM; nearly all actives have a fitted effect of over 50% in size
In short: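 ATP content as viability readout: CellTiter-Glo luminescence, 30 min room temperature, in PR-UAS-bla HEK293T cells after 16 hr compound/R5020 treatment at 37C and 5% CO2.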

[6] = qHTS assay to identify small molecule agonists of the progesterone receptor (PR) signaling pathway - cell viability counter screen (AID 1346799; calls by dose curve; also: nearly all actives have a fitted effect of over 45% in size)
In short: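 Cytotoxicity in PR-bla HEK293T cells: 16 h compound, 37C; CellTiter-Glo added post-FRET read; luminescence after 30 min RT.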

[7] = qHTS assay to identify small molecule antagonists of the TGF-beta/Smad signaling pathway - cell viability counter screen (AID 1346824); also: nearly all actives have a fitted effect of over 50% in size
In short: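 Cytotoxicity counter-screen run in the same wells as the beta-lactamase Smad reporter read: CellTiter-Glo luminescence after 30 min at room temperature. HEK 293T SBE-bla cells had 5 hr compound exposure at 37 C with TGF-beta1 (0.25 ng/mL stock).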

[8] = qHTS assay to identify small molecule agonists of the TGF-beta/Smad signaling pathway - cell viability counter screen (AID 1346829); also: top concentration of the series differs between compounds; nearly all actives have a fitted effect of over 45% in size
In short: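 HEK 293T SBE-bla line, 5 hr compound exposure at 37 C, multiplexed CellTiter-Glo viability read by luminescence.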

[9] = qHTS assay to identify small molecule agonists of the TGF-beta/Smad signaling pathway (AID 1346859; active = well fitted activation curve with a large enough effect in the signal ratio in the repeat runs, not every such curve was filed as active; the % refers to the signal ratio; also: series mostly up to about 77 µM)
In short: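 Stable Smad binding element-beta-lactamase HEK 293T cells; 5 hr compound exposure at 37 C under 5% CO2; 2 hr room-temperature substrate step; fluorescence excited at 405 nm, collected at 460 nm and 530 nm.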

[10] = biological target: Thyrotropin-releasing hormone receptor (Homo sapiens) (UniProt P34981); assay: qHTS assay to identify small molecule antagonists of the thyrotropin-releasing hormone receptor (TRHR) signaling pathway (AID 1346877; active = well fitted inhibition curve with a large enough effect in the repeat runs, not every such curve was filed as active; also: series mostly up to about 51 µM)
Thyrotropin-releasing hormone receptor (Homo sapiens), sequence (P34981 whole entry, looked up): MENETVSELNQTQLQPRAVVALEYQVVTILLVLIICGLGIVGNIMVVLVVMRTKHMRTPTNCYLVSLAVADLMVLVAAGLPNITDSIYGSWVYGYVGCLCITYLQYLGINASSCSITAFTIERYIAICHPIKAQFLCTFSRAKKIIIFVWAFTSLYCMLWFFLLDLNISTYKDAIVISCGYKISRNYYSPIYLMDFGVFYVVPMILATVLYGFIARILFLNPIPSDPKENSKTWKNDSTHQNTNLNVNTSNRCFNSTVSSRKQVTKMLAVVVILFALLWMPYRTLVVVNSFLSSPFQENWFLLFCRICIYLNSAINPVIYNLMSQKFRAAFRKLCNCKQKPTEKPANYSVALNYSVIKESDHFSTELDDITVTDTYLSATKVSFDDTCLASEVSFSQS
In short: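 Screening used HEK293 cells engineered with TRHR, with a brief 5 min room-temperature compound exposure preceding addition of TRH to 1 nM. The read-out was kinetic calcium-dye fluorescence, concentration-response from 15 doses in triplicate.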

[11] = biological target: Thyrotropin-releasing hormone receptor (Homo sapiens) (UniProt P34981); assay: qHTS assay to identify small molecule agonists of the thyrotropin-releasing hormone receptor (TRHR) signaling pathway (AID 1346891; calls by dose curve;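 also: HEK293 cells expressing TRHR with calcium dye readout; series mostly up to about 58 µM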)
In short: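 In 1536-format, 1500 TRHR-Hek293 cells per well grew 18 h, took up calcium dye for 2 h at 37 °C, received compound, and were read kinetically; 15-point titrations, triplicates.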

[12] = Human pregnane X receptor (PXR) small molecule agonists, qHTS cell viability counter screen (AID 1346977); also: nearly all actives have a fitted effect of over 50% in size
In short: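 Readout is CellTiter-Fluor fluorescence from PXR-Luc HepG2 cells. Plated cells rested 5hr, then were treated with compounds for 24hr at 37C and 5% CO2, with reagent present during the last hour.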

[13] = Caspase-3/7 induction in HepG2 cells by small molecules, qHTS assay (AID 1346978); also: nearly all actives have a fitted effect of over 15% in size
In short: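 Caspase-3/7 induction was measured by Caspase-Glo 3/7 luminescence (30 min, room temperature) after a 17 hr compound exposure of wild-type HepG2 cells seeded at 2,000 per well and pre-incubated 5 hr.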

[14] = Caspase-3/7 induction in CHO-K1 cells by small molecules, qHTS cell viability counter screen (AID 1346979); also: nearly all actives have a fitted effect of over 35% in size
In short: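 To flag cytotoxic compounds, treated CHO-K1 wild-type cells were given CellTiter-Fluor at 16hr and read fluorescently after 1hr at 37C; the caspase-3/7 luminescence was measured in these same wells.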

[15] = Caspase-3/7 induction in CHO-K1 cells by small molecules, qHTS assay (AID 1346980); also: nearly all actives have a fitted effect of over 15% in size
In short: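 Luminescent Caspase-Glo 3/7 read (30min, room temperature) quantified apoptosis induction. Cells were wild-type CHO-K1, treated with compound for 17hr at 37 C and 5% CO2.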

[16] = biological target: Nuclear receptor subfamily 1 group I member 2 (Homo sapiens) (UniProt O75469); assay: Human pregnane X receptor (PXR) small molecule agonists, qHTS assay (AID 1346982); also: nearly all actives have a fitted effect of over 35% in size; also: potency is read from the fitted curve at half-maximal effect
Nuclear receptor subfamily 1 group I member 2 (Homo sapiens), sequence (O75469 whole entry, looked up): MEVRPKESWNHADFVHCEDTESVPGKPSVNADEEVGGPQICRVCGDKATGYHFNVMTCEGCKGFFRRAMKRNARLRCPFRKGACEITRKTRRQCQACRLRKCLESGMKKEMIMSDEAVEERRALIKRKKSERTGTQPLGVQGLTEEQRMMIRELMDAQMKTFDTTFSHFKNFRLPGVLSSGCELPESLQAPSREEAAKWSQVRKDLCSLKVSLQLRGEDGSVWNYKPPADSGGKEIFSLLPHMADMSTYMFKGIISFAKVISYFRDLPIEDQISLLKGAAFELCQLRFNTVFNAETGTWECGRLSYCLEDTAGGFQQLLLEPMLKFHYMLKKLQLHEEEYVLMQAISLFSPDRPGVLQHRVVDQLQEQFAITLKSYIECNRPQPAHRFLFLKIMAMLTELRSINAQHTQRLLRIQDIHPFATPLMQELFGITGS
In short: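 We seeded PXR-Luc HepG2 cells in assay medium containing 5% charcoal-stripped FBS, added compounds 5 hr later, incubated 24 hr, and read luminescence with ONE-Glo reagent.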

[17] = biological target: Nuclear receptor subfamily 1 group I member 2 (Rattus norvegicus) (UniProt Q9R1A7); assay: Rat pregnane X receptor (rPXR) activation by small molecules, qHTS assay (AID 1346983); conditions: rPXR luciferase reporter cells, One-Glo luminescence, 24 h; active compounds read high; also: nearly all actives have a fitted effect of over 20% in size
Nuclear receptor subfamily 1 group I member 2 (Rattus norvegicus), sequence (Q9R1A7 whole entry, looked up): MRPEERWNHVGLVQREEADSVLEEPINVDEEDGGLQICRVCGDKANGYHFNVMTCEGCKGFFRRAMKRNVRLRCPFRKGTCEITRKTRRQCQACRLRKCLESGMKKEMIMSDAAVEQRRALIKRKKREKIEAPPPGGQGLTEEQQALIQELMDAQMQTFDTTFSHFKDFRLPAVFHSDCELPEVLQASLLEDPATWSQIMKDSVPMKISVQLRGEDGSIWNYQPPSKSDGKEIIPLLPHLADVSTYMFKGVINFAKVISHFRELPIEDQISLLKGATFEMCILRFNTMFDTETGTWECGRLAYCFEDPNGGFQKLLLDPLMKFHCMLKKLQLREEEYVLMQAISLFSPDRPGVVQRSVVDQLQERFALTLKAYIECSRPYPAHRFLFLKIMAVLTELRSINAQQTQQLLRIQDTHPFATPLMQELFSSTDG
In short: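 Luminescent readout (One-Glo luciferase, 30 min room temperature) followed 24 hr compound treatment at 37 C of rPXR cells plated 2,000 per well and preincubated 5hr; qHTS format with compounds delivered in DMSO.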

[18] = biological target: Nuclear receptor subfamily 1 group I member 2 (Homo sapiens) (UniProt O75469); assay: CYP3A4 induction through human pregnane X receptor (PXR) by small molecules, qHTS assay (AID 1346984); also: nearly all actives have a fitted effect of over 40% in size
In short: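 qHTS, concentration-response format: HepG2 DPX-2 line, PXR/CYP3A4-luc. Exposure 24 h, 37C. Substrate Luciferin-IPA 3uM final, 3 h. Detection One-Glo, 30 min RT.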

[19] = biological target: Nuclear receptor subfamily 1 group I member 2 (Homo sapiens) (UniProt O75469); assay: Human pregnane X receptor (PXR) activation by small molecules, qHTS assay (AID 1346985); also: nearly all actives have a fitted effect of over 40% in size
In short: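 DPX-2 cells (HepG2 co-transfected with a PXR response element and a CYP3A4-promoter luciferase construct) were seeded at 2,000 per well, rested 5 hr at 37C, then exposed to DMSO-dissolved compounds for 24 hr. Activation was read as luciferase luminescence.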

[20] = Caspase-3/7 induction in HepG2 cells by small molecules, qHTS cell viability counter screen (AID 1346981); also: series mostly up to about 92 µM; nearly all actives have a fitted effect of over 30% in size
In short: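 Multiplexed with the caspase-3/7 assay: HepG2 cells, 16 hr compound treatment, CellTiter-Fluor viability detection by fluorescence.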

Structure (SMILES) | outcome [1] | Potency [2] | Potency [3] | Potency [4] | Potency [5] | Potency [6] | outcome [7] | outcome [8] | outcome [9] | outcome [10] | outcome [11] | Potency [12] | Potency [13] | Potency [14] | outcome [15] | Potency [16] | max activation [17] [%] | Potency [18] | Potency [19] | Potency [20]
CCOc1cc(NC(C)=O)ccc1C(=O)OC | inactive | inactive | inactive | inactive | inactive | inactive | inactive | inactive | inactive | inactive | inactive | inactive | inactive | inactive | inactive | inactive | -4.18 | inactive | inactive | 
CC(C)=CCOC(=O)c1ccccc1 | inactive | inactive | inactive | inactive | inactive | inactive | inactive | inactive | inactive | inactive | inactive | inactive | inactive | inactive | inactive | inactive |  |  |  | 
CNC(=O)[C@H]1O[C@@H](n2cnc3c(NCc4cc(Cl)ccc4OCc4cc(C)no4)ncnc32)[C@H](O)[C@@H]1N | inactive | inactive | inactive | inactive | inactive | inactive | inactive | inactive | inactive | inactive | inactive | inactive | inactive | inactive |  | inactive |  |  |  | inactive
CCN(CC)CC(=O)Nc1c(C)cccc1C | inactive | inactive | inactive | inactive | inactive | inactive | inactive | inactive | inactive | inactive | inactive | inactive | inactive | inactive | inactive |  |  |  |  | inactive
CN(C)CCOCCO | inactive | inactive | inactive | inactive | inactive | inactive | inactive | inactive | inactive | inactive | inactive | inactive | inactive | inactive | inactive | inactive |  |  |  | inactive
CCCCCCCCCC(C)=O | inactive | inactive | inactive | inactive | inactive | inactive | inactive | inactive | inactive | inactive | inactive | inactive | inactive | inactive | inactive | inactive |  |  |  | inactive
CCCCCCCCC1CCC(=O)O1 (configuration not stated) | inactive | inactive | inactive | inactive | inactive | inactive | inactive | inactive | inactive | inactive | inactive | inactive | inactive | inactive | inactive | 30.6 µM (active) |  |  |  | 

Source: PubChem BioAssay (Tox21)
